SMILES strings stand for the structures. The campaign covered roughly 300,000 compounds. About 3,200 (1.1%) were called active. For the sample, actives were picked, then their nearest neighbours and some compounds at random. A number with no mark means an inactive call. Rule as the data show it: active = inhibition above about 75%; inconclusive = no clear call, values can overlap the other calls; inactive = below that; tested in HMLE shEcad cells.

This experiment can be described thus: growth suppression of cancer stem-like cells – cell-based, luminescence, primary screen (AID 2717). Particulars: cancer stem cell-like cells viability, at 7.5 µM, stronger effect = higher value.
In general, inhibition refers to the change of the read-out against control, counted positive when it falls. In the case of `O=C1C2(Cl)C3(Cl)C4(Cl)C(Cl)(Cl)C5(Cl)C3(Cl)C1(Cl)C5(Cl)C24Cl` (stereo not given), the inhibition was 101% (active).

In the case of `C[C@]12CC[C@H](O)C[C@H]1CC[C@@H]1C2CC[C@]2(C)[C@@H](C3=CC(=O)OC3)[C@@H](O)C[C@]12O` (stereo not given in full), the inhibition was 85% (active).

For `COC(=O)C1=C(c2ccc(F)cc2OCc2ccccc2)C[C@@H]2CC[C@H]1N2C(=O)NCc1ccc(Cl)cc1`, the inhibition was 15.5%.

For `COc1ccc(-c2nn(CCC#N)cc2C(=O)O)cc1`, the inhibition was 1.09%.

`Cc1ccc(P(=S)(c2ccc(C)o2)N2CCOCC2)o1`: the inhibition was 76.5% (active).

On to `CCCCCCCCCCCCn1ccc(=N)cc1`, for which the inhibition is 102% (active).

On to `CCC(=O)c1ccc(OCC(=O)N2CCN(CC(=O)Nc3ccc(C)cc3)CC2)cc1`, for which the inhibition is -4.41%.

Take `N#Cc1ccc(Cn2cc(C(=O)c3ccco3)c3ccccc32)cc1`: the inhibition is 6.82%.

For `O=C(O)C1CSC(c2cccnc2)N1` (stereo not given), the inhibition is -4.58%.

Consider `CCC1(C)CC(CCNCc2ccc(N(C)C)cc2)(c2ccc(F)cc2)CCO1` (stereo not given), for which the inhibition is 15%.

On to `CC(=O)NC(=O)NC(C)Cc1ccccc1` (stereo not given), for which the inhibition was -9.41%.

`COC(=O)C1=C(c2cccc(OCc3ccccc3)c2)C[C@@H]2CC[C@H]1N2C(=O)NCc1ccc(Br)cc1`: the inhibition was 30%.

Regarding `C[C@]12CCC3C(CC[C@H]4C[C@@H](O)CC[C@]34C)C1CC[C@@H]2O` (stereo not given in full), the inhibition is -19.5%.

Regarding `COC(=O)C1=C(c2ccc(F)cc2OCc2ccccc2)C[C@@H]2CC[C@H]1N2C(=O)NCc1ccc2[nH]ccc2c1`, the inhibition is 9.97%.

On to `COC(=O)C1=C(c2ccccc2OCc2ccccc2)C[C@@H]2CC[C@H]1N2C(=O)NCc1ccc(OC)cc1`, for which the inhibition is 6.19%.

As for `COC(=O)C1=C(c2ccc(-c3ccccc3)c(F)c2)C[C@@H]2CC[C@H]1N2C(=O)NCc1ccc(F)cc1`, the inhibition was 36.3%.

As for `COc1ccc(Br)cc1CNCCc1cccc(Cl)c1`, the inhibition was 35.5%.

For `COC(=O)C1=C(c2ccc(Cl)c(C(F)(F)F)c2)C[C@@H]2CC[C@H]1N2C(=O)NC1CC1`, the inhibition was -14.7%.

As for `C[C@]12CC[C@H](O)CC1=C([N+](=O)[O-])CC1C2CC[C@@]2(C)C1CC[C@@H]2O` (stereo not given in full), the inhibition is 19.8%.

As for `CC(Cc1ccccc1)NC=O` (stereo not given), the inhibition is -4.89%.

For `O=C1NC(=O)N(Cc2ccco2)C(=O)/C1=C\c1ccc(-c2ccc(F)cc2)o1`, the inhibition is -3.26%.

Consider `C[C@]12CCC3C(CC[C@H]4C[C@@H](O)CC[C@]34C)C1C[C@@H](O)[C@H]2O` (stereo not given in full), for which the inhibition is -9.01%.

Regarding `Cc1ccc(-n2c(C)cc(/C=C3\C(=O)NC(=O)N(C)C3=O)c2C)cc1C`, the inhibition was -18.6%.

Turning to `CC(Cc1ccccc1)NCCC(c1ccccc1)c1ccccc1` (stereo not given), the inhibition is 86.3% (active).

`O=C(O)COc1ccccc1/C=C1\C(=O)NC(=O)N(CCC2=CCCCC2)C1=O`: the inhibition is -7.06%.

`COC(=O)C1=C(c2c(C)noc2C)C[C@@H]2CC[C@H]1N2C(=O)NCc1ccc2c(c1)OCO2`: the inhibition was 2.81%.

Take `N=c1ccccn1Cc1ccccc1`: the inhibition is 1.97%.

As to `CC(Cc1cccs1)NCc1ccc(Cl)cc1` (stereo not given), the inhibition is -5.86%.

With `O=C1NC(=O)N(CCc2ccc(F)cc2)C(=O)/C1=C/C=C/c1ccccc1`, the inhibition is 89.8% (active).

`Nc1ccc([N+](=O)[O-])cc1`: the inhibition was 22.2%.

These data come from PubChem BioAssay AID2717 (Broad Institute, 2010).
